Compound activity (PubChem BioAssay)
L3MBTL1 block – blocks human L3MBTL1; AID 485360; Q9Y468; actives 0.66% (n = 230,000); AlphaScreen L3MBTL1–H3K9me1 peptide binding; Potency, µM (titrated, usually from 57.1 µM), without a hit: at the top dose activity, negative = inhibition, hits mostly inhibitors; further: on the % scale 0 is the no-effect control and ±100 the full control effect; nearly all actives have a fitted effect of over 60% in size
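L3MBTL1 50 nM + b-AHA-H3(1-15)K9me1 75 nM, 30 min RT; compound added, 30 min RT; streptavidin donor/Ni-chelate acceptor beads 10 ug/mL each final, 30 min RT dark; AlphaScreen read.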
JMJD2A Tudor inh – JMJD2A Tudor domain (human) inhibition | AID 504339 | AlphaScreen JMJD2A-Tudor / H3K4me3 peptide binding | Potency, µM (top dose mostly 114 µM), for the others: at the highest dose activity change, negative = inhibition, actives largely listed as inhibitors | O75164 | actives 4.4% (n = 390,000); further: on the % scale 0 is the no-effect control and ±100 the full control effect; nearly all actives have a fitted effect of over 50% in size
G9a block – blocks human histone lysine methyltransferase G9a. Q96KQ7. actives 8.8% (n = 350,000). G9a H3K9 monomethylation, AlphaScreen, 2 h. Potency, µM (highest dose often 102 µM), for the others: at the top dose activity, negative = inhibition, hits mostly inhibitors; further: on the % scale 0 is the no-effect control and ±100 the full control effect; nearly all actives have a fitted effect of over 75% in size
Target sequence (Q96KQ7 913-1193 limits assumed): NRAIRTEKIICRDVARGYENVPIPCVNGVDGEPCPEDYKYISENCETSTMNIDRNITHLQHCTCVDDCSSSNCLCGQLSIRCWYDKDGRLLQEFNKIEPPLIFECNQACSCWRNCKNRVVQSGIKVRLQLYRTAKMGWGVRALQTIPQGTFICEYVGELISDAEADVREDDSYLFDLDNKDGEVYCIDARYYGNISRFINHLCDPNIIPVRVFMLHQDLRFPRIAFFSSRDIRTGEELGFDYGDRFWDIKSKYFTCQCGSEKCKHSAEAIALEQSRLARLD
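Enzyme 20 nM + cpd, 15 min RT; add b-H3K9 pep 500 nM / SAM 20 uM; 2 h RT; anti-H3K9me1 Ab 0.5 ug/mL + SA donor / anti-rabbit acceptor beads 20 ug/mL each, 10 min; AlphaScreen read.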
HP1b chromo inh – blocks HP1-beta chromodomain binding to methylated histone tails | P83916 | AlphaScreen HP1-beta / biotin-H3K9me3 peptide binding | Potency, µM (highest dose often 114 µM), for inactives: at the top dose activity change, negative = inhibition, actives largely listed as inhibitors | actives 0.56% (n = 390,000) | AID 540317; further: nearly all actives have a fitted effect of over 70% in size
Target sequence (P83916 whole entry, looked up): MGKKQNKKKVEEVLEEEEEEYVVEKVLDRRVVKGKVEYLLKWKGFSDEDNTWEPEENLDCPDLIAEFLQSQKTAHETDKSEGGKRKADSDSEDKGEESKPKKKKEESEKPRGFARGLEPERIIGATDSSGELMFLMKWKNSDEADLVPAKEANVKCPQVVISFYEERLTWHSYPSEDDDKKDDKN
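Compound inhibition of the preformed complex between 50 nM HP1-beta and 50 nM biotinylated H3K9me3 peptide was read by AlphaScreen. Buffer was PBS pH 7.4 with 0.01% Tween-20. Incubations ran 30 min at room temperature, with 10 ug/mL donor/acceptor beads.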
BAZ2B inh – blocks human BAZ2B | Potency, µM (doses to about 114 µM), inactives show at the top dose activity change, negative = inhibition, actives largely listed as inhibitors | actives 4.4% (n = 360,000) | AlphaScreen BAZ2B-H3K14Ac peptide displacement; further: on the % scale 0 is the no-effect control and ±100 the full control effect; nearly all actives have a fitted effect of over 60% in size
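Multi-concentration screen (max 110 uM) measuring displacement of acetylated histone H3 peptide from BAZ2B by AlphaScreen, using 50 nM protein, 50 nM peptide and 10 ug/mL streptavidin donor plus Ni-chelate acceptor beads.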
* hit, by the source's call; ? = inconclusive; · = not tested or not shown; ! = repeats disagree; [ ] = another dose, or the depositor's remark. A selection: hits, their analogues and other compounds. The true share with any hit is near 11%. The call rests on the fitted dose curve; in most records, active means well fitted inhibition curve with a large enough effect; inconclusive means small, poorly fitted or top-dose-only effect; inactive means no such curve, though single readings can be large or run the other way. Potency means the concentration at half of the fitted maximal effect.

SMILES	L3MBTL1 block	JMJD2A Tudor inh	G9a block	HP1b chromo inh	BAZ2B inh
Cc1nn(CCCC(=O)N2CCc3ccccc3C2)c(=O)c2cc3sccc3n12	·	-10%	79µM*	34%	1%
CCN(CC)c1cc(Cl)c2nonc2c1N	?	?	32µM*	?	?
CCc1ccc(C2C(C#N)=C(N)SC(N)=C2C#N)cc1	4%	?	8.9µM*	4%	?
Cc1ccccc1NC(=S)NCCc1ccccc1	-6%	1%	?	21%	?
COc1ccc(C)cc1NC(=O)c1cc2c(=O)n(Cc3cccnc3)ccc2nc1C	·	-15%	-2%[59 µM]	48%	-16%
CC(C)n1c(-c2ccccc2F)n[nH]c1=S	13%	4µM*	·	16%	-6%
O=C(CSc1nc(-c2cccs2)cc(C(F)(F)F)n1)Nc1cc(OCC(F)(F)F)cc([N+](=O)[O-])c1	9%	22µM*	-17%[59 µM]	-4%	-7%
Cc1cccc(OC(=O)c2nc(SCc3ccccc3F)ncc2Cl)c1	·	40%	148%[59 µM]	139%	104%
Nc1ccc2nc(-c3cccc(-c4nc5ccc(N)cc5[nH]4)c3)[nH]c2c1	·	-34%	22µM*	-17%[57 µM]	?
CN(C)c1ccc(C(=O)c2ccc(O)cc2O)cc1	-7%	-25%[57.1 µM]	-25%[59 µM]	-7%	?
O=c1c(/C=N/N2CCOCC2)c(C(F)(F)F)[nH]n1-c1ccccc1	7%	-21%	40µM*	0%	-35%
O=C(CSc1nc2ccccc2s1)Nc1cc(S(=O)(=O)N2CCOCC2)ccc1O	-28%	50µM*	?	-28%	?
CCC(C)[C@H](NC(=O)N1CC(=O)Nc2ccccc21)C(=O)NC(C)CCc1ccccc1 (some centres undefined)	·	-12%	?	39%	?
CCN(CC)CCNC(C(=O)Nc1cc(C(F)(F)F)ccc1Cl)c1ccccc1 (centres undefined)	8%	-8%	10µM*	32%	?
CC1(C)Cc2c(c(=S)nc(-c3ccccc3)n2Cc2cccnc2)CO1	1%	-2%	35µM*	24%	-12%
CCC(=O)OCCNc1cc(Sc2nc3ccccc3[nH]2)c2nonc2c1[N+](=O)[O-]	-1%	79µM*	8.9µM*	?	-34%
CN(C(=O)CSc1nc2ccccc2n1CC(=O)N(C)C1CCCCC1)c1ccccc1	·	-17%	20%[59 µM]	31%	-3%
CCc1cc(C(=O)NNC(=S)Nc2cccc(C)c2)cs1	66%	-16%	10µM*	5%	-2%
Cc1nn2c(C)c(C(=O)NCc3ccco3)cnc2c1-c1ccccc1	·	-17%	-20%[59 µM]	56%	-30%
Cc1ccc(S(=O)(=O)N(C)CCN(C)c2nc(-c3cccs3)nc3ccccc23)cc1	·	-7%	·	21%	·
O=C1CCCN1CCC(=O)N1CCCC(N2CCN(c3ccccc3F)CC2)C1 (centres undefined)	·	-8%	·	37%	3%
Cc1nc(CCNC(=O)CC2C(=O)NCCN2Cc2ccccc2)nc2c1CCC2 (centres undefined)	·	-26%	50µM*	16%	-34%
Cc1ccc(-c2n[nH]c(=S)n2/N=C/c2ccc(C(=O)O)cc2)cc1	·	3.2µM*	3.2µM*	34%	-16%
Cc1cccc(Nc2nc(-c3ccccn3)cs2)n1	4%[11.4 µM]	?	?	43%	20µM*
COc1ccc2oc(-c3cccc(NC(=O)c4ccc(C#N)cc4F)c3)nc2c1	·	-8%	5%[59 µM]	28%	-32%
SMILES	L3MBTL1 block	JMJD2A Tudor inh	G9a block	HP1b chromo inh	BAZ2B inh
COc1ccc(C2Nc3ccccc3C(=O)N2Cc2ccccn2)cc1COc1ccc(NC(C)=O)cc1 (centres undefined)	·	56µM*	·	·	·
COc1ccc(OCC(O)CN2CCN(Cc3ccc4c(c3)OCO4)CC2)cc1 (centres undefined)	-3%	-13%	20µM*	27%	-12%
Cc1ccc2c(C)c(C(=O)N(Cc3ccc(N(C)C)cc3)Cc3ccco3)oc2c1C	·	18µM*	11µM*	-25%	10µM*
N#CCCN1CCN(S(=O)(=O)c2ccc(C#N)cc2)CC1	1%	-5%	-20%	16%	3%
CC1(C)CC(=O)C2=C(C1)NC(Nc1nc3ccccc3o1)=NC2c1cccc(F)c1 (centres undefined)	·	-6%[57.1 µM]	·	27%[57 µM]	·
COC(=O)CCN1CCc2cc(N=Nc3ccc([N+](=O)[O-])cc3)ccc21	-30%	?	?	-39%	?
O=C1NC(=S)SC1=C1CCCC1	·	?	18µM*	1%	32µM*
CCC12CN3CC(C)(CN(C1)C3c1ccccc1C)C2=O (centres undefined)	·	-11%	-3%[59 µM]	14%	2%
COc1cccc(CN2CCN(C(=O)c3ccc(-c4ccccc4)cc3)CC2)c1	-13%	2.2µM*	13µM*	32µM*	50µM*
O=C(CSc1nnc(-c2ccccc2)n1-c1ccccc1)NCc1ccco1	·	-18%	?	5%	-29%
COC(=O)c1[nH]c(C)c(/C(O)=C2\C(=O)C(=O)N(CCN(C)C)C2c2ccco2)c1C (centres undefined)	2%	-6%	?	35%	-1%
COc1ccc(CN2CCCCC2C(=O)Nc2ccc(OC)c(OC)c2)cc1OC (centres undefined)	-5%	-18%	-9%	16%	-9%
Cc1ccccc1C1c2[nH]c3ccccc3c2CCN1Cc1cccn1-c1ncccn1 (centres undefined)	?	?	50µM*	-11%	25µM*
CCC(=O)N1CCc2cc(S(=O)(=O)N3CCN(c4ccccc4F)CC3)ccc21	·	-9%	-17%[59 µM]	21%	0%
Cc1ccc(CNC(=O)Cc2c(C)c3c(cc(C)c4c(C)coc43)oc2=O)cc1	·	-8%	?	19%	-2%
COC(=O)c1c(C)n(-c2ccccc2)c2ccc(O)cc12	-14%	?	-3%[0.0925 µM]	-7%	-35%
COc1ccc(NC(=S)c2ccc(N(C)C)cc2)cc1	-15%	-11%	25µM*	?	-26%
CCOC(=O)c1sc2nc3c(SCCC#N)cc(C(=O)c4cc(F)ccc4O)cn3c(=O)c2c1C	-6%	-26%	?	13%	-23%
c1ccc(-c2cnc(-c3ccccc3)nc2)cc1	·	-10%	?	32%	-5%
O=C(O)c1ccccc1-c1ccccc1C(=O)Nc1ccccc1	4%	-8%	-3%[12.7 µM]	15%	-3%
Cc1ccc(N(C)C(=O)Cn2cc(S(=O)(=O)N3CCCC3)c(S(=O)(=O)N3CCCC3)c2)cc1	·	-6%	-11%[59 µM]	13%	7%[57.1 µM]
O=C(Nc1cccc(Cl)c1)c1ccc(NCCCN2CCOCC2)c([N+](=O)[O-])c1	-9%	?	14%[0.501 µM]	?	45µM*
CC(=O)Nc1cccc(C(=O)OC(C)C(=O)Nc2ccc(S(=O)(=O)N3CCCC3)cc2)c1 (centres undefined)	2%	-3%	50µM*	22%	11%
O=C(CN1C(=O)NC2(CCCC2)C1=O)NCCN1C(=O)S/C(=C\c2ccccc2F)C1=O	8%	-8%	-22%	19%	18%
O=C(Nc1ccccc1)c1cc(-c2ccccc2Cl)no1	5%	28µM*	42%	-2%	5%
